Screens: PubChem, several laboratories
A selection: hits, their analogues and other compounds. The true share with any hit is near 27%.
Cav32 inh: human Cav3.2 channel inhibition, primary screen | Cav3.2-expressing cells, Fluo-4 calcium fluorescence FDSS; stronger effect = lower value | AID 449739 | O95180 | B-score at 10 µM | 100,000 tested, 4% active;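 active means single-dose well whose peak fluorescence ratio is a statistical outlier from its plate by either plate-standardised score or position-corrected B-score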
CYP2C19 act: cytochrome P450 2C19 (human) activation; 96,000 tested, under 10 active; AID 1025; activation factor at 5 µM; P33261; recombinant CYP2C19, luciferin-H EGE luminescence; stronger effect = higher value; 0 = fully inhibited enzyme, 1 = untreated enzyme;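 active means activation factor of at least 2 at 5 µM in the primary screen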
CYP2C9 inhib: inhibitors of human CYP2C9; inhibition, % at 5 µM; CYP2C9 Supersomes, luciferin-H conversion, luminescence; 96,000 tested, 20% active; AID 777;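 active means blocking of liver enzyme CYP2C9 beyond about 50% at 5 µM, limit read from the data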
Target sequence (P11712 whole entry, looked up): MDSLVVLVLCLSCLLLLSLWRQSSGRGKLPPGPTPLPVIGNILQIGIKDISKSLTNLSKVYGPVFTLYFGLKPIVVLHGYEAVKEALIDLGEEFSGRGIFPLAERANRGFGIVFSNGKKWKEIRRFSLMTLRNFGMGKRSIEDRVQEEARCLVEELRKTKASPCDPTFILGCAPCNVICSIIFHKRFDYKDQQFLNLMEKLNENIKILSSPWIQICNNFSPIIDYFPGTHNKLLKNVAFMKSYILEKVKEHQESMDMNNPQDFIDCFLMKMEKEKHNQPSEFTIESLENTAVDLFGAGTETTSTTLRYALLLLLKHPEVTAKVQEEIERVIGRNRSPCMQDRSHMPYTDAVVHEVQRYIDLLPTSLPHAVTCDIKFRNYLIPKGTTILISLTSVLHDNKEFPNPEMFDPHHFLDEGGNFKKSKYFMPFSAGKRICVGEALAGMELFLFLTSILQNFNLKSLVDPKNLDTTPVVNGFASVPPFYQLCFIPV
CYP2C19 inh: inhibitors of human CYP2C19; inhibition, % at 5 µM; P33261; CYP2C19 Supersomes, luciferin-H EGE luminescence, 30 min; AID 778; 96,000 tested, 21% active;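 active means CYP2C19 inhibition above a set limit at 5 µM in the primary screen, cut at about 50% in these data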
CYP2C9 act: activators of human CYP2C9. P11712. recombinant CYP2C9, luciferin-H conversion, luminescence; stronger effect = higher value; factor 1 = untreated enzyme, 0 = blocked. activation factor at 5 µM. 96,000 tested, 1.4% active. AID 1024;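 active means activation factor of 2 or more for CYP2C9 at a 5 µM dose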
Each line names hits and unclear results; the compound was inactive in the other large screens.

CCOCCCN(C(=O)c1ccco1)C(C(=O)NC1CCCC1)c1cccc(OC)c1OC (stereo not drawn)	none
COc1ccc(C(=O)N2CCN(c3ccc(C)cc3C)CC2)cc1OC	none
Cc1cc([N+](=O)[O-])c(C(C)(C)C)cc1N	CYP2C19 inh 88.7
COc1ccc(C(=O)NC(C)c2nnc(SCC(=O)Nc3nc(C)cs3)n2C)cc1 (stereo not drawn)	none
COc1ccc(/C=N/NC(=O)CCn2c3ccccc3c3ccccc32)cc1O	CYP2C9 inhib 96.9, CYP2C19 inh 94.4
O=S(=O)(NCC1CCCO1)c1ccc(Oc2ccccc2)cc1 (stereo not drawn)	CYP2C9 inhib 83, CYP2C19 inh 95
CCC1SC2=NC(C)=C(C(=O)OC)C(c3ccc(C)cc3)N2C1=O (stereo not drawn)	CYP2C9 inhib 80, CYP2C19 inh 99
O=C(CC1CCS(=O)(=O)C1)Nc1ccc[nH]c1=O (stereo not drawn)	none
COc1ccc(-c2nc(C#N)c(NCc3ccc(F)cc3)o2)cc1OC	none
CCCSc1nnc(-c2c[nH]c3ccccc23)n1C	CYP2C19 inh 76
CCCNc1nc(NCC)nc(OC)n1	none
CCOc1ccc(C(=O)N2CCN(Cc3ccccc3)CC2)cc1	none
N#CCC(=N)N1CCN(c2ccccc2Cl)CC1	none
O=C(COC(=O)CCc1ccccc1)Nc1ncc(Cl)cc1Cl	CYP2C19 inh 54
CCOC(=O)c1cnn(CCOC(=O)C2CC2)c1NC(=O)C1CC1	Cav32 inh -3.63
CCC(=O)N1CCN(c2ccc(Cl)cc2NC(=O)Cc2ccc(Cl)cc2)CC1	CYP2C19 inh 51
Cc1ccc(/C(N)=N/OC(=O)c2cc(-c3ccccc3)nc3ccccc23)cc1	CYP2C9 inhib 54.0
NC(=O)[C@@H]1CCCNc2c(I)cc([N+](=O)[O-])cc2C(=O)N[C@@H](CO)C(=O)NCC(=O)N1	none (no result: CYP2C19 act, CYP2C9 inhib, CYP2C19 inh, CYP2C9 act)
Nc1nc(CN2CCc3ccccc3C2)nc(Nc2ccccc2)n1	CYP2C9 inhib 52
Cc1ccc(C(=O)Nn2cnnc2)cc1[N+](=O)[O-]	none (no result: CYP2C19 act, CYP2C9 inhib, CYP2C19 inh, CYP2C9 act)
CCn1c(C)cc(/C=C2\NC(=O)N(CC(=O)Nc3cccc(C)c3)C2=O)c1C	none
O=C1c2ccccc2C(=O)N1CCSC(=S)N1CCOCC1	CYP2C19 inh 55
COC(=O)[C@]12C(=O)C(C)=C(O)[C@@]1(C)C(C)=CC1[C@@]34CC[C@@H](OC(C)=O)C(C)(C)C3C(C[C@]12C)OC4=O (stereo partly drawn)	none (no result: CYP2C19 act, CYP2C9 inhib, CYP2C19 inh, CYP2C9 act)
CC1=C(C(=O)OCC2CCCO2)C(c2ccc(C)o2)C2=C(CC(c3ccc(F)cc3)CC2=O)N1 (stereo not drawn)	none
CCOC(=O)c1[nH]c2ccc(OC)cc2c1NC(=O)CN1CCSCC1	CYP2C9 inhib 59, CYP2C19 inh 76
CC(=O)c1c(C)nc2ccc(Cl)cn12	none
Cc1cc(NC(=O)c2ccco2)ncc1NC(=O)CCc1ccccc1	none
O=C(NC(Cc1ccccc1)C(=O)O)c1ccc(S(=O)(=O)N2CCCCC2)cc1 (stereo not drawn)	CYP2C9 inhib 78
CCOc1cc(S(=O)(=O)N(CC)CC)ccc1F	CYP2C19 inh 95, CYP2C9 act 2.3
CC1CCC/C(=N\NC(=O)COc2ccc(Cl)cc2Cl)C1 (stereo not drawn)	CYP2C19 inh 79.9 (no result: Cav32 inh)
CCC1Oc2ccc(C)cc2N(Cc2cccc(C)c2)C1=O (stereo not drawn)	none
CCOc1ccc(C)cc1S(=O)(=O)n1ccnc1	CYP2C9 inhib 61.4
Cc1ccc(-c2noc(-c3ccccc3C(=O)N3CCOCC3)n2)cc1	none
O=[n+]1c2c(n([O-])c3c1CCCC3)CCCCC2	none
Cc1cccc(CCNS(=O)(=O)c2cnc[nH]2)c1	CYP2C9 inhib 92, CYP2C19 inh 61
Cc1cccc(NC(=S)NC2CC3CCCC(C2)N3CC(C)C)c1 (stereo not drawn)	none (no result: CYP2C19 act, CYP2C9 inhib, CYP2C19 inh, CYP2C9 act)
COc1ccc(C2c3c(-c4cc(Cl)c(C)cc4O)n[nH]c3C(=O)N2Cc2cccnc2)cc1OC (stereo not drawn)	CYP2C9 inhib 93, CYP2C19 inh 86
O=C(CN1CCCC1)Nc1ccc(-c2nc3cc(NC(=O)CN4CCCC4)ccc3o2)cc1	none
O=C(NCc1ccco1)c1cc(-c2ccccc2)nc2ccccc12	none
COc1ccc(CCNc2oc(-c3ccccc3OC)nc2C#N)cc1	CYP2C9 inhib 59.8, CYP2C19 inh 92.5
Cc1sc2nc(SCC(=O)NCc3ccco3)n(-c3ccccc3)c(=O)c2c1C	none
O=C(Nc1ccccc1O)c1ccccc1O	CYP2C9 inhib 62.9
Cc1cccc2cc(C(c3nnnn3CC3CCCO3)N3CCc4ccccc4C3)c(=O)[nH]c12 (stereo not drawn)	CYP2C9 inhib 60 (no result: Cav32 inh)
O=C(NCCN=C1NS(=O)(=O)c2ccccc21)c1ccncc1	CYP2C9 inhib 51
N#CC1=C(N)NC(SCC(=O)c2ccc(Cl)cc2)=C(C#N)C12CCCC2	CYP2C9 inhib 97.1, CYP2C19 inh 100.4
O=C(O)c1ccc(-c2ccco2)n1Cc1ccccc1	CYP2C9 inhib 71.0
Cn1c2ccccc2c2ncn(CCC3=CCCCC3)c(=O)c21	CYP2C9 inhib 84, CYP2C19 inh 71
N#CC1=C(SCc2ccccc2)NC(=O)CC1c1ccco1 (stereo not drawn)	CYP2C9 inhib 71
CCOC(=O)N1CCN(c2c(NCc3cccs3)c(=O)c2=O)CC1	none
CC1CCCCN1CCCNC(=O)c1ccc2c(=O)n(CCc3ccccc3)c(=O)[nH]c2c1 (stereo not drawn)	CYP2C9 inhib 79, CYP2C19 inh 87
CCOC(=O)CNc1c(-c2ccc(F)cc2)nc2cnccn12	CYP2C19 inh 60
N#CC1(c2ccccc2)CCCN1C(=O)c1ccco1 (stereo not drawn)	none
COc1cc2c(cc1NC(=O)c1cc(-c3ccncc3)nc3ccc(C)cc13)oc1ccccc12	CYP2C9 inhib 87, CYP2C19 inh 61
COc1cccc(C2CC(c3c(-c4ccccc4)c4cc(Cl)ccc4[nH]c3=O)=NN2S(C)(=O)=O)c1OC (stereo not drawn)	CYP2C9 inhib 51
CCOC(=O)c1c(C)c(C(=O)N2CCc3ccccc3C2)c(C)n1CC	CYP2C19 inh 86
Cc1nc2ccccc2c(=O)n1/N=C/c1ccccc1	none
COc1ccc(OC)c(NC(=O)c2ccccc2NS(=O)(=O)c2cccc3cccnc23)c1	CYP2C9 inhib 92, CYP2C19 inh 77
Cc1ccc(NC(=O)CCC(=O)n2nc(C)cc2C)c(C)c1	none
O=C(CCn1c(=O)[nH]c2ccsc2c1=O)NCCc1ccc(Cl)cc1	CYP2C19 inh 70
CC1CCOC2(O1)C(=O)N(CN1CCN(c3ccccc3F)CC1)c1ccccc12 (stereo not drawn)	none (no result: Cav32 inh)
CN(CCNC(=O)c1ccc(N2CCCC2=O)cc1)CCc1ccccc1	none (no result: CYP2C19 act, CYP2C9 inhib, CYP2C19 inh, CYP2C9 act)
O=C(CSCc1c(Cl)cccc1Cl)NCC1CCCO1 (stereo not drawn)	none
CCNS(=O)(=O)c1cc(OC)ccc1OC	CYP2C9 inhib 90, CYP2C19 inh 85
CCCc1nnc(NC(=O)CCC(=O)N2CCCCCC2)s1	none
CC(=O)Nc1sc2c(c1CN1CCN(c3ccccn3)CC1)CCCC2	CYP2C19 inh 82
CCCCOC(=O)Cn1c(=N)n(CCN2CCOCC2)c2ccccc21	none (no result: CYP2C19 act, CYP2C9 inhib, CYP2C19 inh, CYP2C9 act)
